# Data from ChEMBL document CHEMBL3988442, “University of Dundee, Small-Polar-MMV Screening Library” (2021).
# Target: AMP-activated protein kinase, AMPK (Homo sapiens) (UniProt P54646+O43741+P54619+Q9UGJ0+Q9Y478+Q13131+Q9UGI9)
# Test: AMP-dependent Kinase enzyme assay. An in vitro enzyme assay that detects ADP turnover that is directly proportional to AMPK activity. This uses naive AMPK that is activated during the assay with MK-8722
# Type: functional
# Parameters: scale not given: direction of the effect not stated beside the values
# Conditions: 30 µM
row,SMILES,Percent Effect
1,Cc1cccc(S(=O)(=O)NC2CCN(CC(F)(F)F)C2)c1 (stereo not given),-6.29%
2,CC(NC(=O)NCc1cccnc1N(C)C)c1ccc(F)cc1 (stereo not given),-7.51%
3,Cc1nn(C)c(C)c1C1CCCN1C(=O)c1ccc(C(N)=O)s1 (stereo not given),-0.19%
4,Cn1ccnc1C(O)c1ccccc1N1CCN(CC2CCCC2)CC1 (stereo not given),16.2%
5,CN1CCN(CCOc2ccc(NC(=O)c3ccoc3)cc2)CC1,-4.02%
6,CCCc1ccc(CN2CCC3(CCC(=O)N(CCO)C3)CC2)o1,12.9%
7,COCCCC1(CO)CCCN(C(=O)c2cnc3c(c2)CCCC3)C1 (stereo not given),-2.32%
8,COc1cccc2c1OCC(C(=O)NCc1ncc3c(n1)CCC3)C2 (stereo not given),6.59%
9,Cc1ccccc1Cn1cnc2oc(C)c(C(=O)O)c2c1=O,9.55%
10,Cc1cnn(C2CCCN(C(=O)c3cc(-c4ccccc4C)n[nH]3)C2)c1 (stereo not given),1.68%
11,CC(C)C(=O)NCC(=O)N1CCC2(CC1)c1ccccc1[C@@H](N)[C@@H]2O,3.94%
12,CC(=O)N1CCC(NC(=O)CN2CCCc3c(F)ccc(C)c32)CC1,3.84%
13,Cc1cc(N2CCOC(c3ccc(N(C)C)cn3)C2)nc(N)n1 (stereo not given),7.96%
14,COCCN(C)C[C@@H]1CN(Cc2ccnc3ccccc23)C[C@@H]1CO,-4.2%
15,O=C(Cc1c(F)cccc1Cl)Nc1cc(N2CCCC2)ncn1,4.4%
16,Cc1ccc(-c2ccccc2CC2(C(=O)NC(C)C)CCCNC2)cc1 (stereo not given),6.43%
17,c1cnn(C2CN(c3nc(-c4ccncc4)nc4c3CCC4)C2)c1,1.13%
18,c1ccc(Cc2noc(-c3ccc(NCC4CCCOC4)nc3)n2)cc1 (stereo not given),6.64%
19,CS(=O)(=O)c1ccccc1N[C@@H]1c2ccccc2C[C@@H]1O,-13.1%
20,CS(=O)(=O)NCCN1CCSCC1c1ccc(Cl)cc1 (stereo not given),1.33%

row,SMILES,Percent Effect
1,Cc1csc(NC(=O)NCCCN2CCC(C(N)=O)CC2)n1,1.03%
2,Cc1csc(C(C)(C)NCC(=O)N(C)Cc2ccc(C)o2)n1,-7.36%
3,CC(C)(C(=O)N[C@@H]1CCC[C@@H](O)[C@@H]1O)c1cccc(F)c1,15.9%
4,CC(=O)NCc1ccc(C(=O)N2CCCc3c(F)ccc(C)c32)o1,0.928%
5,CC(C)c1nc(C2CCCN2CCc2ccccn2)no1 (stereo not given),20.7%
6,CCc1nnc2n1CCN(C(=O)C(C)Oc1ccc(C#N)cc1)C2 (stereo not given),10.6%
7,Cn1nccc1-c1cncc(C2CCCN(S(C)(=O)=O)C2)n1 (stereo not given),22.7%
8,Cc1cnn(CCNCC(=O)N2CCN(c3ncccn3)CC2)c1,-6.6%
9,CC(C)c1cc(NCc2csc(C(C)C)n2)nc(N)n1,-7.72%
10,NC(=O)CN1CCC(c2noc3cc(F)ccc23)CC1,12.7%
11,N#Cc1ccc(SCCC(=O)Nc2ccc(CC(N)=O)cc2)cc1,0.314%
12,CCc1nc(C)c(C(=O)N[C@@H]2c3ccccc3C[C@@H]2O)o1,15.9%
13,Cc1cc(N2CCOC(c3ccccn3)C2)nc(N)n1 (stereo not given),10.1%
14,c1csc(-c2noc(C3CNC3)n2)c1,8.02%
15,Fc1ccc(C2CCCCN2Cc2cc(-c3ccccn3)no2)cc1 (stereo not given),7.03%
16,CN1C(=O)[C@H]2CC[C@@H]1CN(C(=O)Nc1ccccc1C(F)(F)F)C2,-0.892%
17,O=C1CN(Cc2cn(CC3CCN(C4CCSCC4)CC3)nn2)CCN1,-3.51%
18,CN1C[C@@H]2CC[C@H](CC1=O)N2C(=O)c1cc2ccccc2[nH]c1=O,5.77%
19,c1nc(N2CCCC2)ncc1CN1CCCC(CN2CCCCC2)C1 (stereo not given),-7.34%
20,CC(C)(C)C(=O)N1CCC(c2cnc(-c3cn[nH]c3)cn2)CC1,1.14%
